In all, about 33,000 sequences were measured (“e-score”: median about -0.053, highest 2% from about 0.38 on). The sample as a whole holds a higher share of the highest values than the screen did.

Binding signal data for 88 sequences are collected here from publication PMC10668032, “Altered binding affinity of SIX1-Q177R correlates with enhanced WNT5A and WNT pathway effector expression in Wilms tumor”.

The assay concerns the target T1, SIX1 homeodomain (reference allele) (human, UniProt Q15475 108-198).
T1 sequence: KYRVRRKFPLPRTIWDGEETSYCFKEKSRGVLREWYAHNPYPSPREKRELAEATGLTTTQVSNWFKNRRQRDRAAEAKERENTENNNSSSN
As to the kind of experiment: universal protein binding microarray; Universal all-10-mer PBM (8x60K, AMADID 030236), 300 nM GST-tagged protein, Alexa Fluor 488 anti-GST; buffer, salt, pH and temperature not stated (as in Berger); high values mean tight binding. As to conditions: protein: ivt; tags: N-terminal GST; dsDNA, one strand shown. The gist of the method: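 Homeodomains fused to GST were made by in vitro transcription/translation and measured by anti-GST western blot with a recombinant GST standard curve. At 300 nM final concentration, they were applied in duplicate to universal 'all 10-mer' protein binding microarrays (8×60K format).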
On to ACCATATC, for which the binding signal was 0.418 ± 0.00875 E-score.

As to GTCTACAC, the binding signal was found to be 0.152 ± 0.0214 E-score.

With CTATCACA, the binding signal worked out at 0.311 ± 0.0251 E-score.

Turning to ATGGTCTC, the binding signal is 0.153 ± 0.0473 E-score.

With CCGATAGG, the binding signal is 0.348 ± 0.0522 E-score.

In the case of GAACGATC, the binding signal was found to be 0.236 ± 0.00301 E-score.

For the sequence CTGATCAC, the binding signal was determined as 0.204 ± 0.0353 E-score.

Take CATACCCG: the binding signal was determined as 0.259 ± 0.0615 E-score.

As for GATAGGGC, the binding signal was 0.285 ± 0.0546 E-score.

Consider GAAATACC, for which the binding signal is 0.1851 ± 0.00123 E-score.

Regarding TAACACGA, the binding signal came to 0.19 ± 0.0238 E-score.

With TATCAAGA, the binding signal is 0.302 ± 0.0583 E-score.

As for AGTAGATA, the binding signal amounted to 0.334 ± 0.0532 E-score.

With CCCTATCA, the binding signal came to 0.429 ± 0.0145 E-score.

Consider GGATCGAC, for which the binding signal was 0.297 ± 0.113 E-score.

GGATTACA: the binding signal was 0.18 ± 0.0206 E-score.

For the sequence CCATCCCC, the binding signal amounted to 0.203 ± 0.0814 E-score.

With GCTATATA, the binding signal is 0.2534 ± 0.00173 E-score.

Take ACGATACT: the binding signal is 0.439 ± 0.00647 E-score.

As for ATAACACC, the binding signal is 0.301 ± 0.039 E-score.

With TCGGATAA, the binding signal worked out at 0.336 ± 0.0635 E-score.

For GAGCAATA, the binding signal turned out to be 0.151 ± 0.0211 E-score.

On to ATCCCTCC, for which the binding signal was determined as 0.329 ± 0.0164 E-score.

For ATATCAAG, the binding signal turned out to be 0.423 ± 0.0464 E-score.

With AACCGGAT, the binding signal came out at 0.316 ± 0.00955 E-score.

Consider AGGCCGAT, for which the binding signal turned out to be 0.153 ± 0.00796 E-score.

In the case of TACATCCA, the binding signal was found to be 0.156 ± 0.0562 E-score.

For the sequence AAGGTATG, the binding signal was determined as 0.201 ± 0.00407 E-score.

As to ATCTGTCA, the binding signal amounted to 0.208 ± 0.00539 E-score.

As for ATACGGGC, the binding signal stood at 0.278 ± 0.0276 E-score.

With CGGGGATA, the binding signal was 0.413 ± 0.0228 E-score.

As to AGTATTGG, the binding signal came out at 0.204 ± 0.0532 E-score.

Turning to ATCCGGTA, the binding signal worked out at 0.318 ± 0.0245 E-score.

CGATCCGC: the binding signal turned out to be 0.418 ± 0.0398 E-score.

For the sequence TCATATGA, the binding signal was determined as 0.303 ± 0.0253 E-score.

As for ATACCTAT, the binding signal stood at 0.398 ± 0.0488 E-score.

Turning to AATATCGT, the binding signal was found to be 0.309 ± 0.0634 E-score.

Consider TATACGAA, for which the binding signal turned out to be 0.164 ± 0.00791 E-score.

For CACGTATC, the binding signal worked out at 0.433 ± 0.00889 E-score.

For the sequence ATGCACTA, the binding signal came to 0.159 ± 0.065 E-score.

Consider CATAAGAA, for which the binding signal came to 0.178 ± 0.0241 E-score.

On to GGATGAGA, for which the binding signal amounted to 0.212 ± 0.0038 E-score.

As for ATCTCATG, the binding signal was 0.197 ± 0.0118 E-score.

Take GGGATAAA: the binding signal worked out at 0.212 ± 0.0282 E-score.

With CGGACACC, the binding signal was determined as 0.3658 ± 0.00136 E-score.

CTTAGATA: the binding signal was determined as 0.19 ± 0.0471 E-score.

Take GATCACAA: the binding signal was determined as 0.31 ± 0.0262 E-score.

For the sequence CACTATCG, the binding signal turned out to be 0.211 ± 0.013 E-score.

On to ATCCGCTC, for which the binding signal came out at 0.377 ± 0.0055 E-score.

With CCTATCAC, the binding signal was 0.387 ± 0.0097 E-score.

As to GCGATCGA, the binding signal worked out at 0.199 ± 0.0473 E-score.

Consider AGTGTCAC, for which the binding signal was found to be 0.253 ± 0.0143 E-score.

In the case of ATGTATCG, the binding signal was 0.38 ± 0.0144 E-score.

GCGGATGA: the binding signal worked out at 0.171 ± 0.0144 E-score.

As to CGATATTA, the binding signal turned out to be 0.365 ± 0.045 E-score.

Take ATACACCC: the binding signal turned out to be 0.391 ± 0.00614 E-score.

AGCGGATG: the binding signal came to 0.154 ± 0.049 E-score.

Regarding TAGGGAGA, the binding signal is 0.177 ± 0.0683 E-score.

Consider ATCCTCTC, for which the binding signal amounted to 0.264 ± 0.0756 E-score.

On to ATTATGCG, for which the binding signal turned out to be 0.242 ± 0.0214 E-score.

On to CATATATC, for which the binding signal was 0.341 ± 0.0628 E-score.

As for GGATCGAA, the binding signal came out at 0.267 ± 0.0826 E-score.

Regarding AGGTGGAT, the binding signal worked out at 0.305 ± 0.034 E-score.

Consider ATCGGATC, for which the binding signal amounted to 0.426 ± 0.0203 E-score.

As for TACCCACA, the binding signal is 0.196 ± 0.0401 E-score.

For CGATGGAG, the binding signal came out at 0.167 ± 0.00841 E-score.

As to AGCATATC, the binding signal came to 0.408 ± 0.0304 E-score.

Regarding AAATACCT, the binding signal stood at 0.173 ± 0.0423 E-score.

In the case of GATATACA, the binding signal stood at 0.384 ± 0.0104 E-score.

As to GTCTAGTA, the binding signal stood at 0.158 ± 0.0279 E-score.

For GAATACTC, the binding signal came out at 0.155 ± 0.0382 E-score.

Take CGGTGATC: the binding signal was 0.351 ± 0.0309 E-score.

With CGATCGCA, the binding signal came to 0.284 ± 0.0349 E-score.

As to ATCATACG, the binding signal is 0.269 ± 0.0223 E-score.

With CAATACCG, the binding signal was 0.354 ± 0.0156 E-score.

Take CGATATCG: the binding signal came to 0.439 ± 0.0105 E-score.

For GATACGAC, the binding signal was found to be 0.382 ± 0.0127 E-score.

Regarding GATCAAAC, the binding signal worked out at 0.193 ± 0.0111 E-score.

Consider GCGATACA, for which the binding signal was determined as 0.3759 ± 0.00354 E-score.

On to ATAGCTAT, for which the binding signal was found to be 0.27 ± 0.0878 E-score.

As for CAAGGATA, the binding signal turned out to be 0.342 ± 0.00822 E-score.

With AATATGTG, the binding signal is 0.197 ± 0.0339 E-score.

CAGATATA: the binding signal came to 0.263 ± 0.0342 E-score.

For the sequence GAAGGATC, the binding signal turned out to be 0.39 ± 0.012 E-score.

Turning to GGCTAATA, the binding signal was found to be 0.201 ± 0.0383 E-score.

Turning to GCTATCAA, the binding signal was found to be 0.312 ± 0.0869 E-score.

AGCGATAC: the binding signal was determined as 0.453 ± 0.01 E-score.

As for AAGAGTAT, the binding signal was found to be 0.277 ± 0.117 E-score.
